Over roughly 25,000 sequences, “ln(normalized median fluorescence intensity)” has its median near 6.7; the highest 2% begin near 10. This excerpt belongs to a sample that is enriched for the highest values.
Test system: PfHDP1 homeodomain (GST-tagged)
Assay: gcPBM binding intensity (ln(normalized median fluorescence intensity)); higher = stronger DNA binding
In short: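 The binding buffer was 1× PBS containing 1% milk, 0.2 mg/ml BSA, 0.5% salmon testes DNA and 0.03% Triton X-100. In it, GST-tagged P. falciparum DNA-binding domains expressed in E. coli were applied for 1 h to an Agilent 4 × 180k array of primer-extended double-stranded 36-bp intergenic genomic probes plus negative controls. Binding intensity, read with Alexa488 anti-GST antibody and a 488 nm scan, is the highest Masliner-normalised natural-log median intensity across replicate spots of either probe orientation.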

Sequence	gcPBM binding intensity (ln)
ATTTATATGCACCATTGTACGTTTTATAAAGTTTGG [XGTACX_site3755]	10.5
AAATTAATATTATGTGCATGCACAAAGAGGAACGAC [TGCATGCA_site754]	11.8
TAATAATATATTTGTAGTACACAATTTTTTATAACT [XGTACX_site3951]	6.34
CATTAATAAAAAAAAAGTACAAAAAATATATATATT [XGTACX_site2091]	6.88
AAAAAAAAAAAAAGGTGTACATGCAAAATAAATTCT [XGTACX_site4592]	6.48
CACTAATATATATACAGTACATAATAAAGTATATAA [XGTACX_site6875]	6.16
AAAAAATTAATAAAAACACACAAAAAAAATAAACAA [CACACA_site1907]	6.94
ATATTTATTTATATTACACACATGTGCAATTAAACT [CACACA_site6928]	10.7
ATGTATGTATAATATACACACTCACAAGCATTCAAA [CACACA_site4306]	6.75
CATATGTATATGACTACACACAAGGGTGTACCTATA [CACACA_site6670]	6.34
TCAAAAAATATATTTGCACACTCAAAAAAAAAAAAA [CACACA_site860]	10.2
TTTATGTATTTTTATGCACACATGCGTGGCTTATAT [CACACA_site4374]	10.4
TTTTTATCAAATAAATGTACACATATTAAATGAAAT [XGTACX_site555]	6.6
ATAATATTTTAATGCACACACACAAAAAAAAAAAAA [CACACA_site2891]	9.96
ATATATATATTTATATTTATATGTAAATATCAACGT [TGCATGCA_negctrl_site32]	8.19
ATAATGAACAAAGTAGTGCACTTTCCTTATCTTTTC	10.7
TATATAACCGAGTGCACACACAAAAAAAAAGTGAAC [CACACA_site6806]	10.8
TAATGAAGCTTATGCACACGTTCATTATTTATATTA [CACACA_site3219]	10.4
TATAACCGAATGTGTACACAAAATAATGTTATATAT [CACACA_site5627]	7.77
AAATATTACATTTGTTAAATAATATGTTATACATAA [XGTACX_negctrl_site484]	5.89
ATATATATATATATATGTACATATTATTAATAATAT [XGTACX_site6667]	9.32
TGTGCATAAATTTATGCACACATAAAAAAAAAAAAA [CACACA_site8954]	11
AACGATATCTGTACTACACACATTATGTCATCCTAT [CACACA_site5374]	6.81
CATATATATCGTAATGCACACATGTAATTTCATAAT [CACACA_site811]	10.7
AATATAAATAAACACACACACATATATATATATATT [CACACA_site2906]	6.78
TATCTTACTTTTTGCACACACTAATATTATTGTTTA [CACACA_site4990]	11.1
